Source: paper PMC4336329 (PLoS ONE, 2015)
Hit rate of the full screen: of about 310,000 compounds, about 14,000 (4.5%) showed an effect of 50% or more. Effects have a minus sign here. Shown is part of a subset that was picked to be rich in strong results.

Target: human ether-à-go-go-related gene (hERG) potassium channel (human, UniProt Q12809)
Test: primary screen, population patch clamp on CHO cells stably expressing hERG; higher = less effect of the substance
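Further: peak tail current of the secondary pulse compared with the same well before compound.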

human ether-à-go-go-related gene (hERG) potassium channel, sequence (Q12809 whole entry, looked up): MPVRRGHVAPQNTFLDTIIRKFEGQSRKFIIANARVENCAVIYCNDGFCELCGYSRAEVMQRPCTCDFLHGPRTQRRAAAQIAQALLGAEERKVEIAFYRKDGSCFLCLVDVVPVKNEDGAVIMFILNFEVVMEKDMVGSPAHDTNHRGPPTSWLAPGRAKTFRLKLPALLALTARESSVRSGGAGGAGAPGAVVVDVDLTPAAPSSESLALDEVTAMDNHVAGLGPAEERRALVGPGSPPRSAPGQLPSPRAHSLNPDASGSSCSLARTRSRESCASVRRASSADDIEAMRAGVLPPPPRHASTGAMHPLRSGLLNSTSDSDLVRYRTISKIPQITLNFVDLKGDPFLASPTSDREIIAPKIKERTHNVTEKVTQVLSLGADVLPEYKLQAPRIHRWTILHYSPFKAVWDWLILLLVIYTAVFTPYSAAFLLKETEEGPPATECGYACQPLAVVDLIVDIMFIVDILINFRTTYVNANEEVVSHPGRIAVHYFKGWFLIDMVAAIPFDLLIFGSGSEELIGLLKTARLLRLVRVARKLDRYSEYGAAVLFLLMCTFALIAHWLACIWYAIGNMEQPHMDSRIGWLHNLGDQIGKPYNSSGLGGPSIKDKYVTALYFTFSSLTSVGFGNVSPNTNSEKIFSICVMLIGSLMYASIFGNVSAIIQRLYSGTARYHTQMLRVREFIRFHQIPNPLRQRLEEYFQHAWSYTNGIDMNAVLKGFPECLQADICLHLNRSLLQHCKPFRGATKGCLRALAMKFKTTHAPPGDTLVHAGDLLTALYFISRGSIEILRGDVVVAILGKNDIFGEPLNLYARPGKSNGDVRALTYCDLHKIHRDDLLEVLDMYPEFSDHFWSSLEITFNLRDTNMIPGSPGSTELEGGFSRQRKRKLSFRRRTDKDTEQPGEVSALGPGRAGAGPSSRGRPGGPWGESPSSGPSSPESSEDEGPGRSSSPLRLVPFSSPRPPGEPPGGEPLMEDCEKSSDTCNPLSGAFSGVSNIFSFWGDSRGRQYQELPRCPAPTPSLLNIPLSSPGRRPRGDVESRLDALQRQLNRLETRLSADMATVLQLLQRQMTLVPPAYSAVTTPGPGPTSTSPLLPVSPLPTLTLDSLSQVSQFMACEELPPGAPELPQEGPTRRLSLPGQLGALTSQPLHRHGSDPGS

SMILES	hERG current change (%, negative = inhibition) at 10uM
O=C(COc1ccc(Br)cc1Cl)NC(=O)NC1CCCC1	-9.03%
Cc1ccc(CNC(=O)CN(c2cccc([N+](=O)[O-])c2)S(=O)(=O)c2ccccc2)cc1	-25%
Cc1cc2cc(CN(Cc3ccco3)C(=O)NCc3ccccc3)c(=O)[nH]c2cc1C	-6.54%
CCOC(=O)c1cn2nc(Oc3ccccc3)ccc2n1	-12.8%
CC(=O)N1c2ccccc2C(C)(C)C2CCC(C)CC21 (centres unmarked)	-8.9%
Cc1cc(C)n(-c2cc(N3CCN(C(=O)c4ccc(C(C)(C)C)cc4)CC3)ccc2[N+](=O)[O-])n1	-34.4%
CC(C)(C)NCc1cc(Br)ccc1OCc1cccs1.Cl	-52.5%
O=C(Nc1nccs1)C1CCN(S(=O)(=O)c2ccc(F)cc2)CC1	2.1%
COc1ccc(CCNC(=O)CN2CCN(Cc3ccccc3F)C2=O)cc1OC	8.26%
CCO[C@H]1OC(C(=O)Nc2ccccc2)=C[C@@H](c2cn(C(C)=O)c3ccccc23)[C@@H]1CCCO	-62.5%
CNc1c([N+](=O)[O-])cnn1-c1ccccn1	-15.5%
CC(=O)Nc1ccc(NC(=O)C2CCN(C(=O)C3CC(=O)N(c4ccc(C)cc4)C3)CC2)cc1 (centres unmarked)	12.4%
Cc1ccc(-n2c(SCC(=O)Nc3ccc(Cl)cc3)nc(O)cc2=O)cc1	9.08%
O=C(COc1ccc(S(=O)(=O)N2CCCCC2)cc1)NCc1cccnc1	3.06%
CCc1ccc(-c2cc(C)no2)cc1S(=O)(=O)N1CCN(c2ccc(C(C)=O)cc2)CC1	-4.32%
O=C(NCCCN1CCOCC1)c1cccc(S(=O)(=O)N2CCc3ccccc3C2)c1	-17%
CCOc1ccccc1NC(=O)COc1ccc(S(=O)(=O)N2CCCC2)cc1	-4.32%
O=C(NCCC1=CCCCC1)c1ccc([N+](=O)[O-])cc1	-14.9%
O=C(Nc1ccc(F)cc1)C1CCCN(S(=O)(=O)c2cccc3cccnc23)C1 (centres unmarked)	-49.3%
COc1cc2cc(CN(CCc3cccc(C)c3)C(=S)NCCCN3CCOCC3)c(=O)[nH]c2cc1OC	-66.9%
CO/N=C/c1cccn1-c1nccc(N(C)C)c1C#N	-2.01%
CN(Cc1ccccc1)Cc1c[nH]c2ccccc12	-16.5%
COCCCNC(=O)c1ccc(OC)c(OC2CCN(C(C)C)CC2)c1	10.3%

SMILES	hERG current change (%, negative = inhibition) at 10uM
CC1(C(=O)N2CCN(c3ccc([N+](=O)[O-])cc3)CC2)CC1(Cl)Cl (centres unmarked)	-72.7%
CC(C)N(Cc1ccco1)/N=C/c1c(O)n(Cc2ccccc2)c(=O)[nH]c1=O	8.85%
O=c1cc(O)c2c(=O)n(-c3ccccc3)c3c(c2o1)CCCCC3	-0.822%
O=C1CCC([N+](=O)[O-])C(C2CC=CCC2)N1 (centres unmarked)	4.76%
c1coc(Cn2c(-c3ccco3)nc3ccccc32)c1	-10%
CCN(C(=O)CSc1nc2ccccc2c(=O)n1-c1ccc(C)cc1)C1CCS(=O)(=O)C1 (centres unmarked)	-11.6%
Cc1ccc(CN2CCC(c3nc4ccc(Cl)cc4[nH]3)CC2)cc1	-83%
Nc1cc(=O)[nH]c(SCc2csc(-c3ccccc3)n2)n1	-3.63%
Cc1cc(-c2nc(C)c(C(=O)NNS(=O)(=O)c3ccccc3)s2)no1	11.9%
O=C(CCNC(=O)c1ccc([N+](=O)[O-])cc1)Nc1cccc(S(=O)(=O)N2CCCCC2)c1	-55.2%
COc1ccc(C2C(C#N)=C(N)Oc3n[nH]c(C)c32)cc1CN1CCN(c2ccc(F)cc2)CC1 (centres unmarked)	-65.6%
CCN(CC)C(=O)C1CCC(CNS(=O)(=O)c2cccc3nsnc23)CC1 (centres unmarked)	2.47%
CCCNC(=O)c1cn(CC)c2cc(N3CCN(C(=O)c4ccco4)CC3)c(F)cc2c1=O	-67%
COCCNC(=O)c1ccc2c(Cl)c3c(nc2c1)CCC3	-30.2%
O=C(Cc1c(F)cccc1Cl)Nc1ccccc1C(=O)N1CCOCC1	3.32%
COc1cc(NC(=O)c2ccc(Cl)cc2)c(Cl)cc1NC(=O)c1cccnc1	1.74%
COc1ccc(CCNCc2cc3ccc(C)cc3[nH]c2=O)cc1OC	-73.6%
COc1ccc(/C=C/C(=O)NCc2cn(C)nc2C)cc1COc1ccc(Br)cc1	7.33%
Cc1ccc(O)c(NC(=O)C2CC(c3ccc(F)cc3)=NO2)c1 (centres unmarked)	-3.98%
COc1ccc(S(N)(=O)=O)cc1C(=O)NCCCN1CCN(c2cccc(Cl)c2)CC1.CS(=O)(=O)O	-23.9%
CCOc1ccccc1OCCOCCN1CCN(Cc2ccccc2)CC1.O=C(O)C(=O)O	-48.5%
COc1ccccc1CNC(=O)CCc1c(C)nc2cc(-c3ccccc3OC)nn2c1C	-11.5%
CC1CCCC(C)N1CC(O)COCC1COc2ccccc2O1.Cl (centres unmarked)	-15.8%

SMILES	hERG current change (%, negative = inhibition) at 10uM
Cc1ccc(S(=O)(=O)Nc2cccc3cccnc23)cc1	-12.1%
Cc1ccc(C(=O)C[n+]2ccc(Cc3ccccc3)cc2)cc1.[Cl-]	-73.6%
COc1cccc(NC(=O)N2CCOCC2)c1	-14.8%
CCOC(=O)CSc1nc(C)c2ccccc2n1	0.921%
CCN1CCN(CCCNC(=O)CCC(=O)N2CCOc3ccc(Cl)cc32)CC1	-5.48%
CC(C)Oc1ccc(C(CC(=O)N(C)CCC#N)c2ccc(F)cc2)cc1 (centres unmarked)	-59.2%
O=C1CCN(S(=O)(=O)c2cc(C(F)(F)F)ccc2Cl)CC1	-1.34%
COCc1cc(=O)[nH]c(Nc2nc(C)c3cc(OC)ccc3n2)n1	7.05%
Cc1ccc(O)c(C2=Nc3ccccc3N=C(c3cccs3)C2)c1	12%
Cc1nn(C)c(C)c1S(=O)(=O)NC1CCCC1	-12%
COc1ccc(N(CC(=O)NCc2ccncc2)S(=O)(=O)c2ccc(C)c([N+](=O)[O-])c2)cc1	-50.9%
COc1ccccc1N1CCN(C(=O)CSc2nc3ncnc(N)c3[nH]2)CC1	21.3%
COc1ccc(NC(=O)c2cc([N+](=O)[O-])ccc2NC(=O)CNC2CCCCC2C)c(OC)c1 (centres unmarked)	-76.3%
CCOC(=O)C1(Cc2ccc(Cl)cc2)CCN(C(=O)C2CCCO2)CC1 (centres unmarked)	-33.2%
Cc1c(Cl)ccc2c(C(=O)O)cc(-c3ccccc3)nc12	-1.96%
Cc1ccccc1NC(=O)Cc1nc(COC(=O)c2ccc(Cl)c(S(N)(=O)=O)c2)cs1	-60.9%
COc1ccc(CCN2CC(C(=O)NCCc3ccc(F)cc3)CCC2=O)cc1 (centres unmarked)	-22%
CCCn1nnnc1NCc1ccc(C(C)C)cc1	4.94%
Cc1ccc(NC(=O)/C=N/OCC(=O)NCc2ccccc2Cl)cc1	2.92%
O=C(NCCc1cccnc1)C1CCC(=O)N(CCc2cccc(F)c2)C1 (centres unmarked)	7.99%
O=C(c1ccc(F)cc1)N1CCN(c2cc(N3CCCCC3)c(F)cc2[N+](=O)[O-])CC1	-24.6%
O=C(CCSc1nnc(-c2ccncc2)o1)Nc1ccccc1Cl	-10.9%
S=c1[nH]nc(Cc2cccs2)n1-c1cccc2ccccc12	-10.4%

SMILES	hERG current change (%, negative = inhibition) at 10uM
CCn1cc(CN2CCN(CCC(C)C)C(CCO)C2)c2ccccc21 (centres unmarked)	-31.9%
COc1ccc(-c2nc3c(n2O)CCc2c-3no[n+]2[O-])cc1	10.6%
COCc1ccc(CN2CCCC(CO)(Cc3ccccc3C)C2)o1 (centres unmarked)	2.18%
COc1ccc(CCN(C)C(=O)CSc2nnc(-c3ccco3)o2)cc1OC	-21.3%
COCc1[nH]nc2c1C(c1c(F)cccc1Cl)C(C#N)=C(N)O2 (centres unmarked)	-3.01%
CCOc1ccc(N2C(=O)CSC23CCCCC3)cc1	-3.56%
CNC(=O)c1cccn1-c1ccsc1C(=O)OC	7.33%
CC(C)CN1CCN(Cc2cnc(-c3ccc(Cl)cc3)nc2)CC1CCO (centres unmarked)	-67.2%
CCC(=O)OC1(C)C(=O)C=C2C=C(C3CC3)OC=C2C1=O (centres unmarked)	12.5%
Cc1nc(Cc2nnc(SCC(=O)N3CCN(c4ccc(F)cc4)CC3)o2)cs1	-50.9%
CC(OC(=O)CCc1nc2ccccc2[nH]c1=O)c1ccccc1 (centres unmarked)	-5.1%
O=C(Nc1ccc(N2CCCC2)cc1)c1cc2ccccc2o1	20.4%
Cc1cnn(-c2cc(N/N=C/c3ccc(F)cc3)ncn2)c1	5.69%
Nc1nc2n(n1)C(c1cccs1)CC(c1ccc(F)cc1)N2 (centres unmarked)	-33.9%
CCOC(=O)N1CCN(C(=O)c2ccc(SC)cc2OC)CC1	-2.46%
Cc1ccc(CN2CCN(C(=O)CCN3C(=O)c4ccccc4C3=O)CC2)cc1	-55.4%
Cc1ccccc1CN1CCN(CC(=O)NCCCN2CCN(c3ccc(F)cc3)CC2)C1=O	-71.2%
OCC1(Cc2ccccc2)CCN(CCCC2CCCC2)CC1	-76.8%
CCO[C@@H]1OC(C(=O)N2CCN(Cc3ccc4c(c3)OCO4)CC2)=C[C@H](C2CC2)[C@H]1CCCO	-18.7%
CCN(CC(=O)Nc1ccc(Cl)c(C(F)(F)F)c1)CC(=O)NC1CCS(=O)(=O)C1 (centres unmarked)	-13.2%
